In the supplement of paper PMC11732987, “Enantioselective OTUD7B fragment discovery through chemoproteomics screening and high-throughput optimisation” (Communications Chemistry, 2025):

Experiments:
Test in all cases: log2 ratio of Biotin-Ahx-Ub-VS probe labelling (fragment/DMSO); higher = less target engagement (more negative = stronger competition), active = hit call of the paper (q ≤ 0.05, log2 ratio ≤ -1)
Conditions in all cases: compound concentration: 200 uM; treatment time: 3 h
[1] = molecular target: T1, ALG13 (UniProt Q9NP73)
T1 sequence (whole entry): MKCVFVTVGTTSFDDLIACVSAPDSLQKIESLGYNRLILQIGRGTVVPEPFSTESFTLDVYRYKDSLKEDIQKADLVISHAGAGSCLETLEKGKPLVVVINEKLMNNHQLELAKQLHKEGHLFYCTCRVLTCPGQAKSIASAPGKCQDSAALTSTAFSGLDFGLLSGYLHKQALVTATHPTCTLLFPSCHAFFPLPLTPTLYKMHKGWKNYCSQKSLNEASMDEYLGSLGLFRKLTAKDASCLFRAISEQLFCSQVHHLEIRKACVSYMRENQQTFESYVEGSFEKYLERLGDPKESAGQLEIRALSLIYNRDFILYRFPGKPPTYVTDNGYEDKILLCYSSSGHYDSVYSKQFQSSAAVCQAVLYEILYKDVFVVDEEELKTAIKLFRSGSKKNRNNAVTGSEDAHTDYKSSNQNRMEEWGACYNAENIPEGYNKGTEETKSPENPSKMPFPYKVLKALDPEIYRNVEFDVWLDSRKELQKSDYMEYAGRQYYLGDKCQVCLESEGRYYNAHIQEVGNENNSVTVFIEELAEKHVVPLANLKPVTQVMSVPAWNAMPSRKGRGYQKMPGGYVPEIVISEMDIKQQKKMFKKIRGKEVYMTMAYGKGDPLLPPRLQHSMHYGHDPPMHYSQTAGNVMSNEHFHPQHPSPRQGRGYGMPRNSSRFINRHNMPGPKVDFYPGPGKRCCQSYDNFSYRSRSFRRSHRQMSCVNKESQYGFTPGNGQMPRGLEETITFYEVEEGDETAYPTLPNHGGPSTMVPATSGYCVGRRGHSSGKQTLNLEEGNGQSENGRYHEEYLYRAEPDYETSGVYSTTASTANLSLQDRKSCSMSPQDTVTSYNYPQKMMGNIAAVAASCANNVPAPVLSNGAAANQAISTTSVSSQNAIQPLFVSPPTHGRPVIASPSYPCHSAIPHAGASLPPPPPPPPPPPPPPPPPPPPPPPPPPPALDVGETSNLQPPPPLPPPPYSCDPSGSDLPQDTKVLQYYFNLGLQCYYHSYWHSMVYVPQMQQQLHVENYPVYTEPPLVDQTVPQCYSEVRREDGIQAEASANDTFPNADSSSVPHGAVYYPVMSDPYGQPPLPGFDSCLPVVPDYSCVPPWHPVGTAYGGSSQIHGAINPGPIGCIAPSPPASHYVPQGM
Method in brief: (§1)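 HEK293T lysate (495 µg per sample, in Tris/CHAPS/IGEPAL buffer with protease inhibitors) was exposed in triplicate for 3 h to fragment at 200 µM or to vehicle, then to Biotin-Ahx-Ub-VS at 0.5 µM final for 1 h. Labelled DUBs were enriched on NeutrAvidin, digested with LysC and trypsin, and analysed by diaPASEF LC-MS/MS. Spectronaut label-free quantities were normalised to the global median, and values are average log2 ratios of fragment over vehicle from an unpaired t-test. Only proteins with ≥2 unique peptides were used.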

[2] = molecular target: ATXN3 (UniProt P54252)
Method in brief: as §1

[3] = molecular target: T2, BAP1 (UniProt Q92560)
T2 sequence (whole entry): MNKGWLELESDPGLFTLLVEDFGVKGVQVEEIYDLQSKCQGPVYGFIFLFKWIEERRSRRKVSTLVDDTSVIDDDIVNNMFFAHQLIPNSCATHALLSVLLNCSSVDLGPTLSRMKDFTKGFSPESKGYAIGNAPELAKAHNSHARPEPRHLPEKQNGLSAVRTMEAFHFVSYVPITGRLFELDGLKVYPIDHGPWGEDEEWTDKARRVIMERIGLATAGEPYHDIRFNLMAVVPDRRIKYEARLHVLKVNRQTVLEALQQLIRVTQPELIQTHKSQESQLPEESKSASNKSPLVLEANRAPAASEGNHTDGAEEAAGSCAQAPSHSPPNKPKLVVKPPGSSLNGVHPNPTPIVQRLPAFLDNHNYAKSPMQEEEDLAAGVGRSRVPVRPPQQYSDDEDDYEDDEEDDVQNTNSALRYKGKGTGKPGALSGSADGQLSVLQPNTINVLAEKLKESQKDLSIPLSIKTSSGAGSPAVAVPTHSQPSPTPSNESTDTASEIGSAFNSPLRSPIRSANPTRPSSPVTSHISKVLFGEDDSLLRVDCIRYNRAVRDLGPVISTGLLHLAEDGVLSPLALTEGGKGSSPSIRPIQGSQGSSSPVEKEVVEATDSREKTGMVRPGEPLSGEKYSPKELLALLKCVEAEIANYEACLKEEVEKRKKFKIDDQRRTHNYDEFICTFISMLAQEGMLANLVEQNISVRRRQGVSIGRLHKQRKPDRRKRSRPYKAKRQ
Method in brief: as §1

[4] = molecular target: EIF3F (UniProt O00303)
Method in brief: as §1

[5] = molecular target: EIF3H (UniProt O15372)
Method in brief: as §1

[6] = molecular target: T3, FAM105A (UniProt Q9NUU6)
T3 sequence (whole entry): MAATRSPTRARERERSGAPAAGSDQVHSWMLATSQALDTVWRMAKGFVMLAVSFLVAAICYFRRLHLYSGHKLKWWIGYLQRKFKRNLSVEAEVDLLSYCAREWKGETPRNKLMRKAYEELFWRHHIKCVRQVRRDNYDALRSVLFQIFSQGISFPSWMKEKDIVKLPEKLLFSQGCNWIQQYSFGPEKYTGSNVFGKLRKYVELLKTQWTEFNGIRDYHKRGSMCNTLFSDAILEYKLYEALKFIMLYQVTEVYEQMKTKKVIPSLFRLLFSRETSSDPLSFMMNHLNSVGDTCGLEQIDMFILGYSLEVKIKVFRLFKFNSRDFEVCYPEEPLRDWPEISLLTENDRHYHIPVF
Method in brief: as §1

[7] = molecular target: OTUB1 (UniProt Q96FW1)
Method in brief: as §1

[8] = molecular target: T4, OTUD4 (UniProt Q01804)
T4 sequence (whole entry): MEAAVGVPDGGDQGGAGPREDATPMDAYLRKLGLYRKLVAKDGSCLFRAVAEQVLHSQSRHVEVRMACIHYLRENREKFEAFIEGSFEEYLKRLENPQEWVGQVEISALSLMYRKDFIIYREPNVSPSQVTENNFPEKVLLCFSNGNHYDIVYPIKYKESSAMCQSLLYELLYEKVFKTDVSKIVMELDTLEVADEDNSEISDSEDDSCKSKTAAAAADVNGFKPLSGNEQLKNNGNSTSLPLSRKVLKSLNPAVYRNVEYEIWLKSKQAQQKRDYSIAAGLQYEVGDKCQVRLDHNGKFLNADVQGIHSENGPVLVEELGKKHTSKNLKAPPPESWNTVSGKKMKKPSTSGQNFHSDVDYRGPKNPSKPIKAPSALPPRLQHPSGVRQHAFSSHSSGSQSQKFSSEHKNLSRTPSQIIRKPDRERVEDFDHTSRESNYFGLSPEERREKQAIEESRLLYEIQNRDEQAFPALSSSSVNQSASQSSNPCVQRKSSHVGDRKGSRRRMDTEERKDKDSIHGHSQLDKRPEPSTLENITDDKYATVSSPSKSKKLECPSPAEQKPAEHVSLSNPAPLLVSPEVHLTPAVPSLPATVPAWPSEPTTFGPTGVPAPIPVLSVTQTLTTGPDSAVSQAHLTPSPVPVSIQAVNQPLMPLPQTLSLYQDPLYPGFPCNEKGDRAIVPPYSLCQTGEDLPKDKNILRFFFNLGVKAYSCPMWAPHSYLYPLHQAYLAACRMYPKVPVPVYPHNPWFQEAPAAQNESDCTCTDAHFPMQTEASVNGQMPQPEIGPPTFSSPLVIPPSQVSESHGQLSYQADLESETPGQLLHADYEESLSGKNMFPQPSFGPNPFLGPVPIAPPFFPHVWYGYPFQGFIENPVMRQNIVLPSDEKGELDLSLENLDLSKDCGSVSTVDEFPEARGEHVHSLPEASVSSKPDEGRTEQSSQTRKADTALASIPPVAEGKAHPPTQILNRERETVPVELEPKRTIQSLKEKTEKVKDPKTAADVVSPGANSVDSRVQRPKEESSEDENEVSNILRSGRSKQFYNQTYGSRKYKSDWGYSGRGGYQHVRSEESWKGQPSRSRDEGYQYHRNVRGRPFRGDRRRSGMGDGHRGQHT
Method in brief: as §1

[9] = molecular target: T5, OTUD5 (UniProt Q96G74)
T5 sequence (whole entry): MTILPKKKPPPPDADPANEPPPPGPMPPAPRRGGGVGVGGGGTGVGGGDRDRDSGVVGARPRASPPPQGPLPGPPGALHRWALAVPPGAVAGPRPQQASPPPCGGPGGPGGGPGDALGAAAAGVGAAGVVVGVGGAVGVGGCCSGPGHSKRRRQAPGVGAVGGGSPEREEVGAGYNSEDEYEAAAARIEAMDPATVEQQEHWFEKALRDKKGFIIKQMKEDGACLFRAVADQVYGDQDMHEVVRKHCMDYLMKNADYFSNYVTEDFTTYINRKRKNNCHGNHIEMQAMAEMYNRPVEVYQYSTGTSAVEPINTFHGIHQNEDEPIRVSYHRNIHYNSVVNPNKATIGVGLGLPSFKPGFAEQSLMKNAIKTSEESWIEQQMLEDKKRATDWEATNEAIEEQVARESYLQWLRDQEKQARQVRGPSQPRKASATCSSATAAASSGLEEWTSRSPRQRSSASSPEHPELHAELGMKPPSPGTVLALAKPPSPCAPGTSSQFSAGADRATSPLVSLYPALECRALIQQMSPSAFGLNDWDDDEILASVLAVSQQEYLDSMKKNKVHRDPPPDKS
Method in brief: as §1

Measured: log2 ratio of Biotin-Ahx-Ub-VS probe labelling

Chain of ATXN3 (P54252 whole entry): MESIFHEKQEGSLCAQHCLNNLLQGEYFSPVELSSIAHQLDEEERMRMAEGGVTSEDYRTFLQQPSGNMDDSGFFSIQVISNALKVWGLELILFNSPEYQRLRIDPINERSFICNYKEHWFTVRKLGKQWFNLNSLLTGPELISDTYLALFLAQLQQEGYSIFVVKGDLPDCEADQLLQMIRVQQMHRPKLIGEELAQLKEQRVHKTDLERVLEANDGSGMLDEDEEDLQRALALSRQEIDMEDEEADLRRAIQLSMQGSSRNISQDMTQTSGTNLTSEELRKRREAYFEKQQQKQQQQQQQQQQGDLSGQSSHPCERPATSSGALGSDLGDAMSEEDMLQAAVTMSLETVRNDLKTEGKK
Chain of OTUB1 (Q96FW1 whole entry): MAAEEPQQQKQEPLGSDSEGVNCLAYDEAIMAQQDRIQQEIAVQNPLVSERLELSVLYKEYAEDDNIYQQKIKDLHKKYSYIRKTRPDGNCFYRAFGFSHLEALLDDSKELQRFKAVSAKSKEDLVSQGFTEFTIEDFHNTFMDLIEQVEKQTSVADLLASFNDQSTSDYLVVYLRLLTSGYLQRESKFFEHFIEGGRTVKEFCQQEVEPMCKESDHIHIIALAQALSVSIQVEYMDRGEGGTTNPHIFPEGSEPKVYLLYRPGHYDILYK
Chain of EIF3H (O15372 whole entry): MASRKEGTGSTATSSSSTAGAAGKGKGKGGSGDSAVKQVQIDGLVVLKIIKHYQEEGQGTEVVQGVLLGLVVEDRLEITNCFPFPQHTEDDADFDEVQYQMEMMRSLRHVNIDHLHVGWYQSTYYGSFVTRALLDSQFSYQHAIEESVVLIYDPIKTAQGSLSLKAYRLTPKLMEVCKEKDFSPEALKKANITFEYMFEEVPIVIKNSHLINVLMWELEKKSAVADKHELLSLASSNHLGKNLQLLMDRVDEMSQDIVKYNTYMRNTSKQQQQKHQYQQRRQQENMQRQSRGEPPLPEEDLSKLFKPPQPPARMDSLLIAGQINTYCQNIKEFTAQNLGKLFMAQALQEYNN
Chain of EIF3F (O00303 whole entry): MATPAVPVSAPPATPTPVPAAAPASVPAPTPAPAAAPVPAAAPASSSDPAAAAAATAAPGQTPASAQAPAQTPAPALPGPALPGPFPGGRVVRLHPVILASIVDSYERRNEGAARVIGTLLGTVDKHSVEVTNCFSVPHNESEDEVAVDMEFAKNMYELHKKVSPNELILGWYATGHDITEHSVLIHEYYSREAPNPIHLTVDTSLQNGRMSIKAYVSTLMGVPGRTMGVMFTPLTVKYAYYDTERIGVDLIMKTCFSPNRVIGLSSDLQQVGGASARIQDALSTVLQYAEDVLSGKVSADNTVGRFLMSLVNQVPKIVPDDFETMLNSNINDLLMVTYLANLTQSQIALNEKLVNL

O=C(CCl)N1CCC(O)(Cc2ccc(F)cc2)C1 (centres undefined)
inactive: [1] -0.581 | [2] -0.456 | [3] -0.845 | [4] -0.133 | [5] -0.189 | [6] -0.0755 | [7] -0.0952 | [8] -0.135 | [9] -0.233
